PubChem BioAssay (EPA / NIEHS)
Records with an inconclusive call do not appear. Calls of active or inactive are those of the source. How the source made its calls: active means hit-call score of the fitted dose curve at least 0.9, where 1 is the maximum; inconclusive means response in the unintended direction; inactive means score below 0.9.

What follows are compounds tested against human Ephrin type-A Receptor 2 (EphA2), EPHA2 (gene 1969) (UniProt P29317) (assay: NVS_ENZ_hEphA2: NovaScreen (NVS) Enzymatic Assay for human Ephrin type-A Receptor 2 (EphA2) (AID 2283155)).
Chain of human Ephrin type-A Receptor 2 (EphA2), EPHA2 (gene 1969) (P29317 whole entry, looked up): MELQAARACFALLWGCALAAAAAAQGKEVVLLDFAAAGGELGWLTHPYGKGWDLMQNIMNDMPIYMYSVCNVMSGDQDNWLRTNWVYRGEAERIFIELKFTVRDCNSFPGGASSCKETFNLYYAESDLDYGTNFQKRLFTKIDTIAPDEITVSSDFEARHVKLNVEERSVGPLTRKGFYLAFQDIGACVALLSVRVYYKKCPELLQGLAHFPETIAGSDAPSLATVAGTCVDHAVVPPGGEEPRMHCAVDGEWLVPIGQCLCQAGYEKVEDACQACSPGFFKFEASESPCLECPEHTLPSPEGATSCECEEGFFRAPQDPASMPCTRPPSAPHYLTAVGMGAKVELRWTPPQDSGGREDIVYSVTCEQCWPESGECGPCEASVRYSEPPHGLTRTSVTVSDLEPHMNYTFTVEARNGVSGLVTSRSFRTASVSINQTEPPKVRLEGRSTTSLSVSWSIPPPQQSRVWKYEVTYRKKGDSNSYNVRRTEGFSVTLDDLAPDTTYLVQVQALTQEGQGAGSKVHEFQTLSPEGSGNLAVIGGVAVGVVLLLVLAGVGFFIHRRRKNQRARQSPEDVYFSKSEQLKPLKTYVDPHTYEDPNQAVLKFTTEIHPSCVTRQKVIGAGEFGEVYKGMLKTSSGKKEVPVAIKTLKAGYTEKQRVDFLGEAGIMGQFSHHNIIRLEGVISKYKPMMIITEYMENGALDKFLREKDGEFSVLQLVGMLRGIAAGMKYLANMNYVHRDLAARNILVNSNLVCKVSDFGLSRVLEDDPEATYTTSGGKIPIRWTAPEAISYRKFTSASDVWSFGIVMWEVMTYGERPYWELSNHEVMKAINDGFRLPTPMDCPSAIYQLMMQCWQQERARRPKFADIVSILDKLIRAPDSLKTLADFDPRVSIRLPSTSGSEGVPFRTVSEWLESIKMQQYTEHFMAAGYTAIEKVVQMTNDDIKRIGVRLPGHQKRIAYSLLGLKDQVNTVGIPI
Experimental: NVS_ENZ_hEphA2 is a biochemical, single-readout assay that uses extracted gene-proteins in a cell-free assay. Measurements were taken 1 hour after chemical dosing in a 384-well plate.NVS_ENZ_hEphA2 is one of one assay component(s) measured or calculated from the NVS_ENZ_hEphA2 assay. It is designed to make measurements of enzyme activity, a form of enzyme reporter, as detected with fluorescence intensity signals by Fluorescence and electrophoretic mobility shift technology.Data from the assay component NVS_ENZ_hEphA2 was analyzed into 1 assay endpoint. This assay endpoint, NVS_ENZ_hEphA2, was analyzed in the positive analysis fitting direction relative to DMSO as the negative control and baseline of activity. Using a type of enzyme reporter, loss-of-signal activity can be used to understand changes in the enzymatic activity as they relate to the gene EPHA2. Furthermore, this assay endpoint can be referred to as a primary readout, because this assay has produced multiple assay endpoints where this one serves a enzymatic activity function. To generalize the intended target to other relatable targets, this assay endpoint is annotated to the kinase intended target family, where the subfamily is receptor tyrosine kinase.
Binding assays used specific radioligands (tritiated, iodinated) with non-radioactive competitive displacement ligands in agonist or antagonist protocols (as indicated) and various reference compounds and inhibitors to titrate specific binding to receptors and transporters. Most enzyme assays (CYPs, kinases, phosphatases, proteases, HDACs) used recombinant protein and specific substrates (fluorescence mostly, some colorimetric and radioactive) and inhibitors, followed by a biochemical separation of substrate and product. All assays for the biochemical HTS were initially run in duplicate at a single concentration (10 uM for CYP450 assays and 25 uM for all others). Assay-chemical combinations meeting a pre-defined threshold (e.g., 30% inhibition and other criteria defined below) were then run in singleton concentration-response format with maximum concentration of 20 uM for CYPs and 50 uM for all others. Each assay was run with positive and negative controls, and concurrent controls on every plate. The follow-up (secondary) screen tested active chemical-pairs in concentration series, as well as a few additional assays not tested in the primary screen, some selected negative inactives, and several cases re-run in the concentration series for confirmatory purposes.
With `O=C(O)Cc1cc(I)c(Oc2cc(I)c(O)c(I)c2)c(I)c1` the outcome was “inactive”.
For `O=C(O)c1cccc(Oc2ccccc2)c1`, the outcome was “inactive”.
`CN(C)C(=O)NC1(c2ccccc2)CCN(CCC[C@]2(c3ccc(Cl)c(Cl)c3)CCCN(C(=O)c3ccccc3)C2)CC1` was tested, and the outcome was “inactive”.
With `CC(C)(c1ccc(O)cc1)c1ccc(O)cc1` the outcome was “inactive”.
In the case of `Cc1ncc(CO)c(CO)c1O`, the outcome is reported as “inactive”.
`N#C[C@@H]1CC(F)(F)CN1C(=O)CNC1CC2CCC(C1)N2c1ncccn1` (stereo partly specified) was tested, and the outcome was “inactive”.
For `CC1=C(/C=C/C(C)=C/C=C/C(C)=C/CO)C(C)(C)CCC1`, the outcome was “inactive”.
For `CC(C)c1cccc(C(C)C)c1`, the outcome was “inactive”.
For `N#CCCCCC#N`, the outcome was “inactive”.
For `CC[C@H](C)C(=O)O[C@H]1C[C@H](O)C=C2C=C[C@H](C)[C@H](CC[C@@H](O)C[C@@H](O)CC(=O)O)[C@H]21`, the outcome was “inactive”.
For `CCN(CC)C(=S)SSC(=S)N(CC)CC`, the outcome was “inactive”.
With `Cc1ccc(N)cc1O` the AC50 was 18.1 µM (active).
With `c1ccc2[nH]c(-c3cscn3)nc2c1` the outcome was “inactive”.
With `Cc1ccc(Cl)cc1` the outcome was “inactive”.
`CC(=O)c1ccccc1` was tested, and the outcome was “inactive”.
In the case of `O=Cc1ccccc1C=O`, the outcome is reported as “inactive”.
With `CNS(=O)(=O)c1cc(C(=O)N2CCC(CCN3C4CCC3CC(n3c(C)nc5ccccc53)C4)(c3cccc(F)c3)CC2)c(Cl)cc1F` (stereo unspecified) the outcome was “inactive”.
In the case of `Clc1nc(Cl)c(Cl)c(Cl)c1Cl`, the outcome is reported as “inactive”.
For `CCCCCCCCCCCCCC[P+](CCCC)(CCCC)CCCC`, the AC50 was 9.76 µM (active).
`CCCCc1oc2ccccc2c1C(=O)c1cc(I)c(OCCN(CC)CC)c(I)c1` was tested, and the outcome was “inactive”.
In the case of `Cc1nc(-c2ccccn2)ncc1C(=O)Nn1cc(C)c2cc(F)ccc21`, the outcome is reported as “inactive”.
In the case of `O=C(Nc1ccc(Cl)cc1)Nc1ccc(Cl)c(Cl)c1`, the outcome is reported as “inactive”.
With `CCCOc1sc(C(=O)N2CCC(c3cc(CN)ccc3F)CC2)c(C)c1Br` the outcome was “inactive”.
`Cc1ccc(C(C)(C)C)c(O)c1` was tested, and the outcome was “inactive”.
With `O=C(NO)C1(NS(=O)(=O)c2ccc(Oc3ccc(F)cc3)cc2)CCOCC1` the outcome was “inactive”.
`CCOC(=O)NCCOc1ccc(Oc2ccccc2)cc1` was tested, and the outcome was “inactive”.
